In PubChem BioAssay AID1626 (SRMLSC, 2009) one finds inhibition data, which are given here for 97 compounds.

The structures appear in SMILES notation. Among all 220,000 compounds or so, about 2,000 (0.91%) were called active. Inconclusive results (about 2%) are left out. Cut-off read from the data, not from the text of the source: inconclusive = inhibition above about 80% without an active follow-up result; inactive = below that; test concentration not stated here. Only a sample is shown. Potency and affinity values are given separately.

The test in a line: M. tuberculosis H37Rv growth inhibitors, H37Rv strain (AID 1626).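 Note: bacteria incubated seven days before Alamar blue readout; 0% = bacteria only wells and 100% = bacteria with antibiotic wells.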 The note with it: active compounds read high, concentration not given here.
The inhibition is the drop in the measured response relative to a control, in per cent. Take `CC(=O)c1ccc(N(C(=O)Cn2nnc3ccccc32)C(C(=O)NC2CCCCC2)c2cn(C)nc2C)cc1` (configuration not stated): the inhibition was -5.66% (inactive).
Regarding `Clc1nc(-c2cccnc2)nc2scc(-c3ccccc3)c12`, the inhibition is 8.19% (inactive).
Take `Clc1ncnc2scc(-c3ccccc3)c12`: the inhibition is -11.5% (inactive).
The same measure for `O=C(OCc1nc2ccccc2s1)c1ccccc1O`: 16.7% (inactive).
The same measure for `O=C(COC(=O)c1ccc(Br)o1)Nc1nc2ccccc2s1`: -3.5% (inactive); for `Nc1ccc(C(=O)OCc2nc3ccccc3s2)cc1`: -2.83% (inactive).
The same measure for `O=C(COC(=O)c1ccco1)Nc1nc2ccccc2s1`: -0.64% (inactive); for `CC(OC(=O)C(NC(=O)c1ccco1)C(C)C)C(=O)Nc1ncc(Cl)cc1Cl` (configuration not stated): -14.4% (inactive).
For the compound `Cc1c(N=Cc2nc3ccccc3n2C)c(=O)n(-c2ccccc2)n1C`, the inhibition is -8.83% (inactive).
The same measure for `CCN(CC)Cc1cc(C(=O)O)c(C)o1`: -8.95% (inactive).
The same measure for `Cc1ccc(C2(C)NC(=O)N(Cc3c(C)noc3C)C2=O)cc1` (configuration not stated): -0.8% (inactive); for `O=C(Nc1ccc([N+](=O)[O-])cn1)C1CC1`: 5.22% (inactive); for `O=C(NCc1cccc(Cl)c1)c1ccco1`: 0.19% (inactive).
As to `CN1c2ccc([N+](=O)[O-])cc2CC2(C(=O)NC(=O)N(c3ccccc3)C2=O)C1c1ccccc1` (configuration not stated), the inhibition is 76.5% (inactive).
The same measure for `CC1CN2c3ccc([N+](=O)[O-])cc3CC3(C(=O)N(C)C(=O)N(C)C3=O)C2C(C)O1` (configuration not stated): -12.5% (inactive); for `CN1c2ccc([N+](=O)[O-])cc2CC2(C(=O)NC(=O)NC2=O)C1c1ccccc1` (configuration not stated): 0.68% (inactive).
The same measure for `CN1C(=O)N(C)C(=O)C2(Cc3cc([N+](=O)[O-])ccc3N(C)C2c2ccccc2)C1=O` (configuration not stated): -13.2% (inactive).
The same measure for `COc1ccc2nc(C)cc(Sc3nc4ccccc4s3)c2c1`: 0.98% (inactive).
In the case of `COc1ccc(Cl)cc1N1C(=O)C2CCCN2C1c1sccc1C` (configuration not stated), the inhibition is -9.7% (inactive).
The same measure for `CCCCC(Sc1nc(N)c(NC(=O)c2ccc(OC)cc2)c(=O)[nH]1)C(=O)O` (configuration not stated): -2.8% (inactive); for `Cc1ccc(OCC(=O)Nc2ccc(S(=O)(=O)Nc3ccccn3)cc2)c(C)c1`: -1.52% (inactive); for `COc1ccc(/C=N/NC(=O)C(C)Sc2ccccn2)cc1[N+](=O)[O-]` (configuration not stated): -3.03% (inactive).
The same measure for `CCOc1cccc(CN2CCCC(CCC(=O)NCc3ccccc3F)C2)c1O` (configuration not stated): -1.53% (inactive); for `CC1CCc2c(sc3nc(CSc4nnnn4C)[nH]c(=O)c23)C1` (configuration not stated): 42.6% (inactive).
`CCCCNC(=O)Nc1cnn(CC)c1C(N)=O`: the inhibition was -2.68% (inactive).
The same measure for `O=C1O/C(=C\c2ccccc2)c2ccccc21`: 1.65% (inactive).
The same measure for `O=C1O/C(=C/c2ccccc2)c2ccccc21`: 2.2% (inactive).
The same measure for `Nc1nnc(SCC(=O)N2CCN(c3ccccc3)CC2)n1-c1ccccc1`: -16.5% (inactive); for `Cc1[nH]nc2c1C(=O)CCC2`: -7.75% (inactive).
In the case of `O=c1ccnc(Sc2ncccc2[N+](=O)[O-])[nH]1`, the inhibition was 7.87% (inactive).
The same measure for `CC(C)(C)n1cnnc1Sc1ncccc1[N+](=O)[O-]`: -0.66% (inactive); for `Nc1nnc(Sc2ccc(Cl)cc2[N+](=O)[O-])s1`: 6.61% (inactive); for `CC(C)(C)c1csc(Sc2ncccc2[N+](=O)[O-])n1`: 7.08% (inactive).
The same measure for `Cc1ccc(N/C=C(\C#N)S(=O)(=O)c2ccccc2)cc1`: 1.01% (inactive).
As to `CC(=O)c1cc(-c2ccc(F)cc2)n(CCC(=O)Nc2cc(C)[nH]n2)c1C`, the inhibition is 5.45% (inactive).
The same measure for `Cn1c(N)c(-c2nc3cccnc3n2C)sc1=S`: 2.49% (inactive).
On to `Cc1cc(NC(=O)c2ccc(C)s2)n(-c2nc3ccccc3[nH]2)n1`, for which the inhibition was 83.6% (inactive).
The same measure for `Cc1cc(NC(=O)c2ccccc2)n(-c2ccccc2)n1`: -5.06% (inactive); for `O=C(Nc1nc2ccccc2[nH]1)c1cccs1`: 56.3% (inactive); for `CC(=O)Nc1nc2ccccc2[nH]1`: -9.36% (inactive).
Turning to `Cc1cc(NC(=O)c2cccs2)n(-c2nc3ccccc3[nH]2)n1`, the inhibition was 94.8% (inactive).
The same measure for `Cc1cc(NC(=O)c2ccccc2F)n(-c2nc3ccccc3[nH]2)n1`: 55.8% (inactive); for `COc1cccc(OC)c1C(=O)Nc1cc(C)nn1-c1nc2ccccc2[nH]1`: 53.2% (inactive); for `COc1ccc(C(=O)Nc2cc(C)nn2-c2nc3ccccc3[nH]2)c(OC)c1`: 57.3% (inactive).
As to `OCC1(Cc2ccccc2)CCN(Cc2ccc(C(F)(F)F)cc2)CC1`, the inhibition is 10.2% (inactive).
Turning to `CC1(C)C(c2ccc(Cl)cc2)=[N+]([O-])C2(CCCC/C2=N\O)N1O` (configuration not stated), the inhibition was 2.14% (inactive).
The same measure for `O=C(N/N=C/c1cc(Br)cs1)c1ccc2c(c1)OCCO2`: 6.73% (inactive); for `O=C(CSc1nnc(-c2ccco2)n1CC1CCCO1)c1ccc(F)cc1` (configuration not stated): -15.7% (inactive).
Turning to `N#CCSc1nc2ccccc2c(=O)n1CC1CCCC1`, the inhibition is -2.18% (inactive).
For the compound `CC(Sc1ccc(Br)cc1)C(N)=O` (configuration not stated), the inhibition was -7.76% (inactive).
The same measure for `Cc1nc(N(C)C)c2sc(=S)n(-c3ccccc3)c2n1`: 0.72% (inactive); for `C/C(=N\NS(=O)(=O)c1ccc([N+](=O)[O-])cc1)c1ccc(NC(=O)c2ccco2)cc1`: -1.1% (inactive).
Turning to `C=CCNC(=O)CSc1nnc(-c2ccccc2Br)n1-c1cccc(C(F)(F)F)c1`, the inhibition is 5.16% (inactive).
Regarding `Cc1cc(NC(=O)c2ccc(F)cc2F)n(-c2nc3ccccc3[nH]2)n1`, the inhibition was 4.49% (inactive).
The same measure for `Cc1cc(NC(=O)/C=C/c2ccccc2Cl)n(-c2nc3ccccc3[nH]2)n1`: 66.7% (inactive); for `COc1cc(C(=O)Nc2nc3ccccc3[nH]2)cc(OC)c1OC`: 75.8% (inactive); for `O=C(Nc1nc2ccccc2[nH]1)c1ccc([N+](=O)[O-])cc1`: 75% (inactive).
The same measure for `O=C(NCCc1nc2ccccc2[nH]1)c1ccc(Cl)c([N+](=O)[O-])c1`: -1.68% (inactive); for `COc1cccc(C(=O)Nc2nc3ccccc3[nH]2)c1`: 46.1% (inactive).
The same measure for `CCOc1ccccc1OCC(=O)Nc1nc2ccccc2[nH]1`: 9.65% (inactive); for `Cc1cc(C)c(OCC(=O)Nc2nc3ccccc3[nH]2)c(C)c1`: 9.75% (inactive); for `COCCn1c(SCC(=O)Nc2sc(C)c(C)c2C#N)nnc1-c1ccc(OC)cc1`: -11.5% (inactive).
Turning to `CC(C)(C)C1CCc2onc(C(=O)O)c2C1` (configuration not stated), the inhibition was -7.72% (inactive).
The same measure for `C/C(=N\NC(=O)Cc1c(C)[nH][nH]c1=O)c1ccc2ccccc2c1`: -1.62% (inactive); for `CC(C)C(=O)NNC(=O)c1cc2sccc2s1`: -9.47% (inactive); for `Cc1cc(Br)c(NC(=O)CCl)c(Br)c1`: 10% (inactive).
The same measure for `CC(=O)Nc1sc(N/N=C\c2ccco2)nc1-c1cccs1`: 2.35% (inactive); for `Cc1ccc(CONC(=O)c2ccc(OC(F)F)cc2)cc1`: -0.18% (inactive).
The same measure for `CC1(C)C(c2ccccc2)=[N+]([O-])CN1O`: -10.2% (inactive); for `Cc1cc(C)n(-c2nc3ccccc3[nH]c2=O)n1`: -9.01% (inactive); for `O=S(=O)(N/N=C/c1cccc(OC2CSC2)c1)c1ccccc1`: 2.91% (inactive).
Take `O=C(NCCCN1CCCC1=O)Nc1ccc(Cl)cc1`: the inhibition was -8.24% (inactive).
With `Cc1c(C(=O)Nc2ccc3c4c(cccc24)CC3)cccc1[N+](=O)[O-]`, the inhibition was 13.3% (inactive).
The same measure for `Cc1csc(NC(=O)c2cnccn2)n1`: -4.5% (inactive); for `O=C(Nc1nc2c(s1)CCCC2)c1cc(-c2ccccc2)nc2ccccc12`: 14.1% (inactive); for `O=C(Nc1nccs1)c1cc(-c2ccncc2)nc2ccccc12`: -1.16% (inactive).
Regarding `O=C(Nc1nccs1)c1cc(-c2ccccc2)nc2ccccc12`, the inhibition is 19% (inactive).
The same measure for `Cc1ccc(-c2cc(C(=O)Nc3ccc(S(=O)(=O)Nc4nccs4)cc3)c3ccccc3n2)c(C)c1`: 69.9% (inactive).
With `Cc1ccc(-c2cc(C(=O)Nc3nccs3)c3ccccc3n2)o1`, the inhibition was 12.8% (inactive).
Consider `O=C(Nc1nc2c(s1)CCCC2)c1cc(-c2ccncc2)nc2ccccc12`, for which the inhibition was 10.1% (inactive).
The same measure for `O=C(Nc1nc(-c2ccc(F)c(F)c2)cs1)c1cnccn1`: 10.2% (inactive); for `CC(C)C1(C)N=C(c2ncccc2C(=O)O)NC1=O` (configuration not stated): -2.93% (inactive); for `Cc1nn(CC(=O)N2c3ccccc3NC(=O)C2(C)C)c(C)c1[N+](=O)[O-]`: 0.71% (inactive).
For `Cc1c(NC(=O)C(C)OC(=O)Cc2ccccc2)c(=O)n(-c2ccccc2)n1C` (configuration not stated), the inhibition is -13.3% (inactive).
Regarding `O=C(O)Cn1nnc2ccccc21`, the inhibition was -9.61% (inactive).
The same measure for `CC(=O)Nc1ccccc1NC(=O)c1ccc(C)c(C)c1`: -3.12% (inactive); for `Nc1c(C(=O)N/N=C/c2ccc([N+](=O)[O-])cc2)sc2nnc(-c3ccccc3)c(-c3ccccc3)c12`: -2.7% (inactive).
Take `O=C(NCC(O)CO)c1ccc2[nH]c3ccccc3c2c1` (configuration not stated): the inhibition is 1.5% (inactive).
The same measure for `Cn1c(N2CCCC2)nc2c1c(=O)n(Cc1cccc(F)c1)c(=O)n2C`: 2.57% (inactive); for `Cc1nc(N2CCOCC2)c2cc(-c3ccccc3)sc2n1`: 5.12% (inactive); for `O=c1cc(-c2ccccc2)nc(N2CCN(Cc3ccccc3)CC2)[nH]1`: 16.3% (inactive).
Regarding `Cc1ccc(SCc2cc(=O)[nH]c(N3CCN(Cc4ccc5c(c4)OCO5)CC3)n2)cc1`, the inhibition was 4.26% (inactive).
Regarding `Cc1nc(N2CCN(C)CC2)c2cc(-c3ccccc3)sc2n1`, the inhibition was -3.54% (inactive).
The same measure for `COC(=O)c1cccc(NCN2C(=O)c3ccccc3C2=O)c1`: 1.78% (inactive); for `COc1ccc(CN2CCn3nc(C(=O)NC4CC4)cc3C2=O)cc1`: 0.45% (inactive).
The same measure for `CCc1nn(CC(=O)NCCN2CCN(C)CC2)c(=O)c2cc3occc3n12`: 2.11% (inactive).
The same measure for `O=C(Nc1ccccc1F)C1CCCN(S(=O)(=O)c2ccccc2)C1` (configuration not stated): 1.63% (inactive).
